An excerpt weighted towards active compounds, which were near 5.3% of everything screened.
LASV entry inh – blocks Lassa virus binding to or entry into cells; 300,000 tested, 1.2% active; Potency, µM (titrated, usually from 37.9 µM), hits mostly inhibitors; Lassa virus pseudotype entry inhibition, cell reporter; calls by dose curve; tested in HEK293 cells; further: nearly all actives have a fitted effect of over 50% in size
VACV mCherry inh – vaccinia inhibition (mCherry reporter). Vaccinia virus mCherry reporter infection, fluorescence. Potency, µM (doses to about 36.5 µM), hits mostly inhibitors. 310,000 tested, 0.63% active. AID 720579; calls by dose curve; tested in A549 cells; further: nearly all actives have a fitted effect of over 35% in size
VACV Venus inh – vaccinia inhibition (Venus reporter); AID 720580; Vaccinia virus Venus reporter expression, fluorescence; 330,000 tested, 0.46% active; Potency, µM (doses to about 36.5 µM), usual class: inhibitors; calls by dose curve; tested in A549 cells; further: nearly all actives have a fitted effect of over 30% in size
FMDV inh – foot and mouth disease virus antiviral activity. FMDV antiviral cell-based qHTS. Potency, µM (top dose mostly 57.9 µM), most hits filed as inhibitors. 410,000 tested, 1.2% active. AID 1159524; calls by dose curve; tested in HEK293T cells; further: read-out not given here; nearly all actives have a fitted effect of over 45% in size
MARV entry inh – inhibitors of Marburg virus binding or cell entry | Marburg virus pseudotyped entry inhibition, cell reporter | Potency, µM (titrated, usually from 37.8 µM), actives largely listed as inhibitors | 300,000 tested, 1.8% active | AID 540276; calls by dose curve; tested in HEK293 cells
HCV inhibitor – HCV inhibition | Huh7.5.1 HCVcc-Cre infection, luciferase reporter, 44 h | Potency, µM (titrated, usually from 41.8 µM), hits mostly inhibitors | 340,000 tested, 3.4% active | AID 651820; active means well fitted inhibition curve with a large enough effect; inconclusive means small, poorly fitted or top-dose-only effect, or another doubt; inactive means no such curve, though single readings can be large or run the other way
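HCVcc-Cre virus at an moi near 0.5 was added right after compound to cells cultured 4 h from seeding (1,000 cells/well). Luciferase activity was determined 44 h later, 15 min after substrate addition at RT.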
A number is an active result; . = inactive; ? = inconclusive; / = no result shown; ! = not active in a repeat.

SMILES	LASV entry inh	VACV mCherry inh	VACV Venus inh	FMDV inh	MARV entry inh	HCV inhibitor
C=CCc1c(C)nc(-c2ccccc2)nc1Nc1ccccc1O	.	.	.	.	?	?
Cc1ccc(NC(=O)CCl)cc1S(=O)(=O)N1CCCCCC1	.	.	.	22µM	?	?
Cc1cc(=O)[nH]c(N/N=C/c2ccccc2Cl)n1	/	/	/	.	/	.
O=C(Nc1ccc(N2CCN(Cc3ccccc3F)CC2)cc1)c1ccc([N+](=O)[O-])o1	.	3.98µM	?	?	?	?
O=C(CSc1nc2ccccc2[nH]1)Nc1nc(-c2cccc(Br)c2)cs1	.	.	.	.	.	.
CC1CCC(C(C)C)C(OC(=O)Cn2c(COc3ccccc3)[n+](C)c3ccccc32)C1 (centres undefined)	?	?	?	28µM	?	13µM
Cc1cc(S(=O)(=O)C(CNC(=O)COc2ccc(Cl)cc2)c2cccs2)ccc1F (centres undefined)	?	.	.	?	/	/
Cc1ccc(-n2cc(CN3CCNC(=O)CC3)c(-c3ccc(F)cc3)n2)cc1	.	?	.	.	.	.
Cc1ccc2c(C(=O)CCl)c(C)[nH]c2c1	/	?	.	?	/	?
CCc1ccc2[nH]c(=O)c(CN(Cc3ccccc3OC)C(=O)Nc3ccccc3OC)cc2c1	?	/	/	.	?	7.9µM
COc1ccc(OC)c(C2=Nn3c(nnc3C3CCCCC3)SC2)c1	.	?	.	.	?	16µM
Cc1ccc(Cn2c(SCC(N)=O)nc3c2c(=O)n(C)c(=O)n3C)cc1	.	.	.	/	.	11µM
CCn1cc(C(=O)O)c(=O)c2cc(F)c(N/N=C/c3ccccc3[N+](=O)[O-])cc21	?	.	.	20µM	.	.
CC(C)C[C@@H](CN1CCCC1CN1C(=S)NC[C@@H]1Cc1ccc(O)cc1)N1C[C@H](Cc2ccc(O)cc2)N(CCc2ccccc2)C1=S (some centres undefined)	/	.	10µM	.	/	.
O=c1[nH]c2ccccc2n1C1CCN(CCCC(c2ccc(F)cc2)c2ccc(F)cc2)CC1	10µM!	.	?	?	12µM!	2µM!
C[C@@H]1CN([C@H](C)CO)C(=O)c2cc(NC(=O)Nc3ccc(C(F)(F)F)cc3)ccc2O[C@H]1CN(C)Cc1ccc(Cl)c(Cl)c1	/	?	10µM	.	/	.
Cc1nn2c(=O)cc(COc3ccc(/C=C(\C#N)C(=O)Nc4ccc(F)cc4)cc3)nc2s1	.	.	.	.	.	/
Cc1ccc(Cl)cc1N1CCN(C(=O)CN(C2CCCCC2)S(C)(=O)=O)CC1	.	?	.	14µM	?	?
CCOC(=O)c1[nH]c(C)c(C(=O)Nc2cc(Cl)ccc2C)c1C	?	/	/	.	?	1.3µM
COc1ccc(NC(=O)CSc2ccc(-c3ccccn3)nn2)cc1OC	?	.	.	.	?	.
Cc1ccc(S(=O)(=O)N(C)Cc2ccc(C(=O)N/N=C3\CC(=O)CC(C)(C)C3)cc2)cc1	.	.	.	.	.	.
CCC1CN(CCNC(=O)C(C)(C)O)Cc2cc(OC)ccc2O1 (centres undefined)	/	.	.	.	/	/
CC1(C)CC(=O)C2=C(C1)NC1=C(C(=O)c3ccccc31)C2c1ccc(Cl)cc1 (centres undefined)	?	?	?	.	?	11.2µM
O=C(CN1CCCCCC1)Nc1ccc(Cl)cn1	.	.	.	.	?	.
CCn1c(SCC(=O)c2[nH]c(C)c(C(C)=O)c2C)nnc1-c1ccccc1	.	?	?	25µM	?	5.6µM
SMILES	LASV entry inh	VACV mCherry inh	VACV Venus inh	FMDV inh	MARV entry inh	HCV inhibitor
COC(=O)[C@@H]1C[C@@]2(O)[C@@H](O)[C@@H](O)[C@@H](O)C[C@H]2N1Cc1cc(OC)cc(OC)c1	/	.	.	.	/	0.5µM
Clc1ncc(C#Cc2ccccc2)c2ncncc12	/	.	.	/	/	/
O=S(=O)(c1ccc2c(c1)OCO2)N1CCN(c2nc(-c3cccs3)nc3ccccc23)CC1	/	.	.	/	/	/
Cc1cc(=O)[nH]c(NN=Cc2cc(Br)ccc2O)n1	10µM	2µM	?	.	2µM	?
CCOC(=O)N=Nc1c2ccccc2c2nc3no[nH]c3nc12	?	0.5µM	0.5µM	2µM	?	0.56µM
CC1(C)CC(NC(=O)COc2ccccc2Cl)CC(C)(C)N1	/	/	/	.	/	.
O=C(N/N=C/c1cccnc1)c1cc(-c2ccccc2)nc2ccccc12	.	.	.	.	4µM	.
COC(=O)c1[nH]c2cc(C)ccc2c1NC(=O)CN1CCOCC1	.	.	.	.	?	.
O=C(Cc1ccccc1)NC1CCN(Cc2ccccc2)CC1	.	.	.	.	.	.
CC(C)CNC(=O)C(=O)Nc1ccc2c(c1)N(S(=O)(=O)c1cccs1)CCC2	?	.	.	.	3.16µM	?
Cc1cc(NC(=O)CCSc2nc(-c3ccco3)cc(C(F)(F)F)n2)no1	.	.	.	.	.	?
